Laboratory results reported in PubChem BioAssay.
Inconclusive results are not listed. Active and inactive are the calls of the source.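 Rule for the calls, unless noted: active = RAM network inhibition above 8.4% in each of two replicates, 3 SD over the compound average; inconclusive = above 8.4% inhibition in only one replicate; inactive = 8.4% inhibition or less in each replicate.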

Tests used:
[1] = S. cerevisiae growth inhibition in permissive medium (OD615), pilot counter-assay for S. cerevisiae lifespan shortening project, permissive growth control (AID 705;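 active = growth inhibition above 25% in both replicates, a cutoff set 3 SD above the mean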); details: OD615, 24 h, at 10 µM, stronger effect = higher value
[2] = S. cerevisiae growth inhibition in restrictive medium, OD615, pilot screen, restrictive growth control, yeast lifespan reduction project (AID 706;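 active = growth inhibition above a set limit, 3 SD over mean compound inhibition, in both replicates, cut at about 43% in these data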;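 note: modified DeaD lifespan yeast strain shifted to restrictive glucose medium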); details: OD615, 48 h, at 10 µM, stronger effect = higher value
[3] = doxorubicin toxicity protection in MRP-1 cells – H69AR cells, CellTiter-Glo, duplicate, MRP-1 activator project, pilot screen (AID 807;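 active = viability increase at or above a cutoff of the median across tested compounds plus 3 SD, cut at about 8.5% in these data, passing the limit was not always enough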;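 note: compound pretreatment 18-22 h then 72 h combined with doxorubicin; 0% = doxorubicin alone and 100% = vehicle without doxorubicin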); details: H69AR viability with doxorubicin, CellTiter-Glo luminescence; at 10 µM; stronger effect = higher value
[4] = viability of HCT116 without oncogenic beta-catenin – human colon tumor cells, pilot screen (AID 823;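 active = cell viability at or below a set limit in both duplicate runs, the limit being the all-compound median minus 4 SD, cut at about 23% in these data, passing the limit was not always enough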;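 note: 0% = wells killed by 20 µM Hyamine and 100% = untreated DMSO cell wells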); details: HCT116 beta-catenin knockout viability, CellTiter-Glo, 60 h; at 10 µM; stronger effect = lower value
[5] = viability of PTEN-null HCT116 cells – cell-based, HCT116 clonal line, CellTiter-Glo, pilot screen (AID 824;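 active = viability at or below 27.92% in each of two runs, the all-compound median minus 4 SD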;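 note: 0% = 20 µM Hyamine control and 100% = vehicle cell control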); details: HCT116 PTEN-deleted viability, 60 h, at 10 µM, stronger effect = lower value
[6] = RAM signaling pathway blockade in yeast – S. cerevisiae, Pdr1DBD-CYC8 efflux-inhibited sensitized strain, primary screen (AID 1298);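 note: 0% = DMSO untreated cells without growth and 100% = 10 µM 1-NA-PP1 full growth; higher means more yeast growth rescued from 5-FOA killing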; details: S. cerevisiae cbk1-as DSE1-URA3 strain, 5-FOA growth OD615, 2 d; at 50 µM; stronger effect = higher value
[7] = HUVEC growth inhibition – cell-based, human, primary screen (AID 575;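 active = viability at or below 30% in both replicate assays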;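 note: 100% = median of untreated cell wells with 0.1% DMSO on each plate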); details: HUVEC proliferation, CellTiter-Glo luminescence, 72 h; at 10 µM; stronger effect = lower value
[8] = H69AR cell proliferation blockers – human, duplicate replicates, primary screen (AID 580;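 active = viability at or under a set limit in both replicates, limit being median viability minus 3 SD, cut at about 48% in these data, passing the limit was not always enough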;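 note: 100% = mean luminescence of untreated wells and 0% = no signal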); details: H69AR lung tumor cells viability, ATP luminescence, 72 h; at 10 µM; stronger effect = lower value
[9] = MRP1 drug-resistance reversers in H69AR cells – cell-based, doxorubicin co-treatment, pilot screen (AID 601;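 active = viability loss from added drug above about 55%, and viability with drug at most 40%, in both replicates, limit read from the data, passing the limit was not always enough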); details: CellTiter-Glo, 72 h, at 10 µM
[10] = yeast transport mutant growth inhibition pilot in 384-well plates, post-Golgi transport modulator project (AID 636; in the data active = inhibition above about 31%); details: absorbance 615 nm, about 18 h, stronger effect = higher value
[11] = growth suppression of yeast trafficking mutant, preliminary HTS, modulators of trafficking downstream of Golgi apparatus project, 1536-format plate, OD 615 nm (AID 637; in the data active = inhibition above about 30%); details: yeast transport mutant growth, absorbance 615 nm, 18 h; stronger effect = higher value
[12] = RAM pathway blockade in budding yeast – dse1pr::URA3 reporter, 5-FOA selection, pilot screen (AID 869;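 active = inhibition over a set limit, the all-compound mean plus 3 SD, in both replicate runs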;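 note: 0% = DMSO wells with no growth and 100% = 10 µM 1-NA-PP1 with full growth; RAM network block rescues cells from 5-FOA so hits raise OD615 growth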); details: S. cerevisiae dse1pr::URA3 5-FOA growth, OD615, 2 d; at 10 µM; stronger effect = higher value; strain carries analog-sensitive mutant Cbk1 kinase

C=CCn1c(SCC(=O)c2cccs2)nc2sc(CC)cc2c1=O
inactive: growth inhibition [1] -5.62% | growth inhibition [2] 5.1% | viability increase [3] -1.39% | viability [4] 76.8% | viability [5] 83.3% | RAM network inhibition [6] 7.45%

CC(C)c1ccc(-c2nc(N3CCCCC3)[nH]c(=O)c2C#N)cc1
inactive: viability [7] 83.3% | viability [8] 88.3% | differential viability (reversal) ([9]; H69AR cells + 2 uM doxorubicin, stronger effect = higher value) 0.79% | inhibition [10] 0.92% | inhibition [11] -3.49% | growth inhibition [1] -17.7% | growth inhibition [2] 3.37% | viability increase [3] -2.54% | viability [4] 102% | inhibition [12] 2.5% | RAM network inhibition [6] 8.32%
87.5%: viability ([9]; H69AR cells + 2 uM doxorubicin, measured here: viability with 2 uM doxorubicin, stronger effect = lower value)
88.3%: viability ([9]; H69AR cells, compound alone cytotoxicity)

O=C(CSc1nnc(Cn2c(=O)sc3ccccc32)n1-c1ccccc1)N1CCCC1
inactive: growth inhibition [1] -8.58% | growth inhibition [2] -14.4% | viability increase [3] -1.4% | viability [4] 97.1% | viability [5] 97% | RAM network inhibition [6] 2.12%

COc1ccc(-c2nc(CS(=O)CC(=O)NCc3ccc(Cl)cc3)c(C)o2)cc1 (configuration not stated)
inactive: growth inhibition [1] -11.9% | growth inhibition [2] 4.36% | viability increase [3] 0.16% | viability [4] 72.4% | viability [5] 79.9% | RAM network inhibition [6] 7.34%

COc1ccc(CCc2nc(-c3ccc(-n4cccc4)cc3)no2)cc1
inactive: growth inhibition [1] -20.1% | growth inhibition [2] -25.5% | viability increase [3] 1.78% | viability [4] 93.9% | viability [5] 91.6% | RAM network inhibition [6] 6.54%

CC1(C)Cc2c(c(=S)nc(-c3ccccc3)n2CCCN2CCOCC2)CO1
inactive: growth inhibition [1] -12.8% | growth inhibition [2] 6.05% | viability increase [3] -3.1% | viability [4] 97.2% | RAM network inhibition [6] 2.19%

COc1ccc(-n2c(SCC(=O)Nc3ccc4c(c3)OCO4)nc3c(c2=O)SCC3)cc1
inactive: growth inhibition [1] -15.7% | growth inhibition [2] -12.5% | viability increase [3] -2.51% | viability [4] 98.2% | viability [5] 81.2% | RAM network inhibition [6] 8.27%

CCOC(=O)c1c(C)[nH]c(C(=O)COc2ccc3c(c2)OCO3)c1C
inactive: growth inhibition [1] 1.84% | growth inhibition [2] -1.24% | viability increase [3] -2.79% | viability [4] 91.2% | viability [5] 87.5% | RAM network inhibition [6] 5.07%

CCOc1ccc(-n2nnc3c(=O)n(CC(=O)c4ccccc4)cnc32)cc1
inactive: growth inhibition [1] -2.31% | growth inhibition [2] 1.56% | viability increase [3] 0.38% | viability [4] 101% | viability [5] 97% | RAM network inhibition [6] 3.09%

CCOC(=O)N1CCN(C(=O)c2ccc(N3C(=O)c4ccccc4C3=O)cc2)CC1
inactive: growth inhibition [1] -3.96% | growth inhibition [2] -15.2% | viability increase [3] -2.58% | viability [4] 99% | viability [5] 93.6% | RAM network inhibition [6] 4.06%

O=C(CSc1oc(-c2ccccc2)nc1S(=O)(=O)c1ccc(F)cc1)NCC1CCCO1 (configuration not stated)
inactive: growth inhibition [1] 4.64% | growth inhibition [2] 0.925% | viability increase [3] -3.53% | viability [4] 86.3% | viability [5] 89% | RAM network inhibition [6] 2.32%

Cc1nnc(NC(=O)CSc2nnc(Cc3cccn3C)n2-c2cccc(C)c2C)s1
inactive: growth inhibition [1] 6.78% | growth inhibition [2] 31% | viability increase [3] -0.56% | viability [4] 100% | viability [5] 87.2% | RAM network inhibition [6] -0.2%

COC(=O)c1cc(=O)[nH]c(SCc2cccc(C)c2)n1
inactive: growth inhibition [1] -9.72% | growth inhibition [2] -0.94% | viability increase [3] -3.27% | viability [4] 102% | viability [5] 101% | RAM network inhibition [6] 6.8%

CCOc1ccc(-n2nnc3c(=O)n(CC(=O)N4CCCc5ccccc54)cnc32)cc1
inactive: growth inhibition [1] -3.47% | growth inhibition [2] -10.2% | viability increase [3] -0.3% | viability [4] 85.3% | viability [5] 84% | RAM network inhibition [6] 2.69%

N#CC(=C1SC=CS1)c1nc(-c2ccccc2)cs1
inactive: growth inhibition [1] 5.05% | growth inhibition [2] -6.89% | viability increase [3] -3.21% | viability [4] 84.4% | RAM network inhibition [6] 9.12%

CCC(=O)N1c2ccccc2-c2nnc(SC)nc2OC1c1ccc(OC)c(OC)c1 (configuration not stated)
inactive: growth inhibition [1] -7.65% | growth inhibition [2] -7.5% | viability increase [3] -2.71% | viability [4] 102% | viability [5] 94.1% | RAM network inhibition [6] 1.85%

CCCCOc1ccccc1NC(=O)CC1Nc2ccccc2NC1=O (configuration not stated)
inactive: growth inhibition [1] 6.14% | growth inhibition [2] 0.91% | viability increase [3] -6.18% | RAM network inhibition [6] 7.51%

CN1C(=O)CSc2ccc(C(=O)O)cc21
inactive: growth inhibition [1] 0.925% | growth inhibition [2] -1.22% | viability increase [3] -0.35% | viability [4] 100% | viability [5] 100% | RAM network inhibition [6] -0.62%

O=C(c1cccs1)N(C(=O)c1cccs1)c1ccccn1
inactive: growth inhibition [1] -5.4% | growth inhibition [2] -6.32% | viability increase [3] -1.11% | viability [4] 96.8% | viability [5] 102% | RAM network inhibition [6] 4.17%

CC1Cn2c(nnc2-c2ccccc2O)S1 (configuration not stated)
inactive: growth inhibition [1] -13.6% | growth inhibition [2] -21.9% | viability increase [3] -1.33% | viability [4] 115% | viability [5] 98.2% | RAM network inhibition [6] 5.23%

O=C(Cn1c(=O)oc2cc(S(=O)(=O)N3CCCCCC3)ccc21)NC1CCCCC1
inactive: growth inhibition [1] -4.92% | growth inhibition [2] -8.79% | viability increase [3] -4.28% | viability [4] 101% | viability [5] 93.8% | RAM network inhibition [6] 3.25%

COc1ccccc1-c1cc(C(F)(F)F)nc(N2CCOCC2)n1
inactive: growth inhibition [1] -8.95% | growth inhibition [2] -13.9% | viability increase [3] -0.29% | viability [4] 78.8% | viability [5] 82.5% | RAM network inhibition [6] 7.23%

Cc1cc(Nc2ccc(C)c(Br)c2)n2nc(C)nc2n1
inactive: growth inhibition [1] -12.9% | growth inhibition [2] 10.4% | viability increase [3] -5% | viability [4] 92.1% | viability [5] 92.8% | RAM network inhibition [6] 3.87%

COCCCNc1nc2c(c(=O)[nH]c(=O)n2C)n1CC(O)COc1ccccc1C (configuration not stated)
inactive: growth inhibition [1] -1.92% | growth inhibition [2] -7.5% | viability increase [3] -2.64% | viability [4] 98.9% | viability [5] 101% | RAM network inhibition [6] 3.44%

OC(COCC1COc2ccccc2O1)CN1CCc2ccccc2C1 (configuration not stated)
inactive: growth inhibition [1] -28.7% | growth inhibition [2] -12.5% | viability increase [3] -2.72% | viability [4] 86.4% | viability [5] 90.8% | RAM network inhibition [6] 1.37%

CCCSc1nc2c(cnn2-c2ccccc2)c(=O)[nH]1
inactive: growth inhibition [1] -12.6% | growth inhibition [2] -17.8% | viability increase [3] -0.89% | viability [4] 105% | viability [5] 95.7% | RAM network inhibition [6] -0.83%

COc1ccc(C)cc1NS(=O)(=O)c1cccc2nonc12
inactive: growth inhibition [1] -8.6% | growth inhibition [2] -10.6% | viability increase [3] -3.24% | viability [4] 95.8% | viability [5] 94.3% | RAM network inhibition [6] 4.42%

COc1ccccc1OCC(O)CN1C(=O)NC(C)(C)C1=O (configuration not stated)
inactive: growth inhibition [1] -7.73% | growth inhibition [2] -7.44% | viability increase [3] -0.34% | viability [4] 93.4% | viability [5] 91.6% | RAM network inhibition [6] 2.29%

CCOc1ccc(Cn2nnc(C(=O)Nc3cc(OC)cc(OC)c3)c2N)cc1
inactive: growth inhibition [1] -2.1% | growth inhibition [2] 0.885% | viability increase [3] -5.5% | viability [4] 86% | viability [5] 88% | RAM network inhibition [6] 2.46%

CCCCCCSc1cc(C)nc2ncnn12
inactive: growth inhibition [1] -19% | growth inhibition [2] 2.92% | viability increase [3] -0.06% | viability [4] 93.6% | viability [5] 83.2% | RAM network inhibition [6] 0.21%

CC(=O)NCc1cn2c(C)csc2n1
inactive: growth inhibition [1] -16.9% | growth inhibition [2] -3.26% | viability increase [3] -3.88% | viability [4] 98.1% | viability [5] 90% | RAM network inhibition [6] 3.01%

O=C(Nc1ccccc1-c1nc2ccccc2s1)c1ccco1
inactive: growth inhibition [1] -6.38% | growth inhibition [2] -20.9% | viability increase [3] -5.19% | viability [4] 74.7% | viability [5] 61.9% | RAM network inhibition [6] 6.4%

Clc1cc(Br)ccc1OCCOCCN1CCOCC1
inactive: growth inhibition [1] -3.75% | growth inhibition [2] 2.38% | viability increase [3] 0.57% | viability [4] 93.5% | viability [5] 91.7% | RAM network inhibition [6] 0.08%

Cc1ccc(C2CC(=O)NC(SCCC(C)C)=C2C#N)cc1 (configuration not stated)
inactive: growth inhibition [1] -9.08% | growth inhibition [2] -2.19% | viability increase [3] -4.1% | viability [4] 96.8% | viability [5] 78.9% | RAM network inhibition [6] 9.74%
